In PubChem BioAssay (NCATS) one finds Potency, outcome and max response data, which are given here for six compounds.

A number with no mark means an inactive call. Results filed as inconclusive are left out. Active and inactive are the calls of the source. The call rests on the fitted dose curve; in most records, active means well fitted curve in the direction sought with a large enough effect; inconclusive means small, poorly fitted or top-dose-only effect, or another doubt; inactive means no such curve, though single readings can be large; an effect the other way counts as inactive or inconclusive.

The test system of assay [1] is Zika virus NS2B-NS3 protease (linked construct). Kind of assay: Primary screen NINDS Rhodamine qHTS for Zika virus inhibitors (AID 1347160). Further: nearly all actives have a fitted effect of over 55% in size. In outline:
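Rhodamine110-peptide cleavage (1.5 µM substrate) by 25 nM linked NS2B-NS3 enzyme at pH 8.0 (Tris, Tween 20), after 15 min RT preincubation with compounds; 15-min fluorescence change normalized to controls and Hill-fitted.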

In assay [2] the target is Calcium and integrin-binding protein 1 (Homo sapiens) (UniProt Q99828). Kind of assay: Primary qHTS for Identification of Calcium Integrin Binding Protein 1 (CIB1) Competitor (AID 1508620).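 Further: GST tagged CIB1 binding a fluorescein labelled alphaIIb integrin peptide tracer; top concentration of the series differs between compounds; on the % scale 0 is the no-effect control and ±100 the full control effect.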 In short, it runs like this:
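Fluorescence polarization competition: CIB1-GST (1 uM final) preincubated with compound 15 min at room temperature, then FITC-labeled alphaIIb peptide (100 nM final) added for another 15 min. Polarization read at Ex 480/Em 540.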
For orientation: qHTS replaces the single test concentration by a dilution series.

The target of assay [3] is Glutathione peroxidase 1 (Homo sapiens) (UniProt P07203). Kind of assay: Primary qHTS Assay for Inhibitors of Recombinant Selenoprotein Glutathione Peroxidase 1 (GPX1) (AID 1845191). Further: nearly all actives have a fitted effect of over 65% in size. In short, it runs like this:
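GPX1 10 nM, GR 100 nM, GSH 1 mM, NADPH 0.5 mM, CHP 0.5 mM (final). 30-min cpd preincubation, RT. Ex340/Em450 read t=0, t=15 min.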

Assay [4] has as its target Phospholipid hydroperoxide glutathione peroxidase GPX4 (Homo sapiens) (UniProt P36969). Kind of assay: Primary qHTS Assay for Inhibitors of Recombinant Selenoprotein Glutathione Peroxidase 4 (GPX4) (AID 1845192). Further: nearly all actives have a fitted effect of over 65% in size. In short, it runs like this:
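qHTS, GR-coupled: GPX4 200 nM + cpd 30 min RT → GSH 1 mM, NADPH 0.5 mM, GR 100 nM → CHP 0.5 mM start; fluor 340/450 at t0 and t15 min; no-enzyme wells as control.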

For assay [5], the target named is Luciferin 4-monooxygenase (Photinus pyralis) (UniProt P08659). Kind of assay: Primary firefly luciferase (FLuc) qHTS assay for identification of artifact compounds. (AID 1845220). Further: nearly all actives have a fitted effect of over 60% in size. To be noted: outcome: dose series up to 54.1 µM unless noted. In outline: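 In this counter-screen for luciferase artifacts, test compounds met substrate (10 uM each luciferin and ATP) before 10 nM enzyme started the reaction. Light output was measured 5 min later.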

A short description of assay [6]: Primary fluorescence-based thiol-reactive (MSTI) qHTS assay for identification of artifact compounds. (AID 1845221). Further: nearly all actives have a fitted effect of over 65% in size. Further: potency means the concentration at half of the fitted maximal effect. In outline: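 Reactivity toward the thiol probe MSTI (4 uM) is scored by fluorescence at Ex/Em 525/598 nm after 1 h at room temperature. Acetyl-MSTI and MSTI define the activity scale.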
For assay [7], the system named is Nanoluciferase (engineered Oplophorus gracilirostris luciferase). Kind of assay: Primary Nanoluciferase (NLuc) qHTS assay for identification of artifact compounds. (AID 1845222).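 Further: NLuc secreted into diluted conditioned medium of S16 cells.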 In short, it runs like this:
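Using secreted nanoluciferase in S16 culture medium (0.22 um filtered, 1:55 dilution), compounds were preincubated 15 min at RT. Signal was generated with Nano-Glo reagent (1:100) over 5 min.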

A short description of assay [8]: Primary redox qHTS assay for identification of artifact compounds. (AID 1845223).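 Further: 0% = DMSO and 100% = reference compound.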 In outline: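 Redox-cycling detection via DTT (250 uM final) oxidation coupled to Amplex Red (25 uM)/HRP (250 mU/mL) in HBSS. 15 min preincubation plus 30 min after DTT, room temperature. Ex/Em 525/598 nm; 4-parameter Hill fit against DMSO and 10 uM DA3003.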
Assay [9] has as its system HaCat. Kind of assay: Cytotoxic Profiling of Annotated Libraries Using Quantitative High-Throughput Screening (AID 1296008). Further: nearly all actives have a fitted effect of over 60% in size. On max response: on the % scale 0 is the no-effect control and ±100 the full control effect. To be noted: Five cell lines viability, CellTiter-Glo ATP luminescence, 48-72 h; max response: hits give low values. In outline: (§1)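 Compounds were pin-transferred onto cells and incubated 48 or 72 hr at 37 degree Celsius, 95% humidity. CellTiter-Glo was added, plates sat 10 min at room temperature, then ATP-coupled luminescence was imaged as the viability read-out.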
In general terms: ATP-based viability assays read luminescence as a measure of living cells.

For assay [10], the system named is NIH3T3. The description is as above. To be noted: Five cell lines viability, CellTiter-Glo ATP luminescence, 48-72 h; max response: hits give low values. In short, it runs like this:
as §1

The subject of assay [11] is C33A. Kind of assay: Primary qHTS to identify gynecologic anti-cancer compounds using libraries of approved drugs and bioactive compounds (AID 1345084). Further: on the % scale 0 is the no-effect control and ±100 the full control effect; nearly all actives have a fitted effect of over 55% in size. To be noted: Gynecologic cancer cell panel viability, ATPlite luminescence, 48 h; series mostly up to 57.5 µM. In outline:
(§2)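 Measured: luminescence after ATPlite addition (15 min, RT). Exposure: 48 h, 37 C, 5% CO2.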

In assay [12] the test system is CAOV3. The assay is described as above. To be noted: Gynecologic cancer cell panel viability, ATPlite luminescence, 48 h; series mostly up to 57.5 µM. In short, it runs like this:
as §2

Assay [13] deals with CASKI. The assay is described as above. To be noted: Gynecologic cancer cell panel viability, ATPlite luminescence, 48 h; series mostly up to 57.5 µM. In outline: as §2
For assay [14], the system named is Es-2. Described as above. To be noted: Gynecologic cancer cell panel viability, ATPlite luminescence, 48 h; series mostly up to 57.5 µM. In outline:
as §2

The subject of assay [15] is Hek293T. Described as above. To be noted: Gynecologic cancer cell panel viability, ATPlite luminescence, 48 h, control line for the selectivity index; series mostly up to 57.5 µM. In outline:
as §2

For assay [16], the system named is JEG-3. Described as above. To be noted: Gynecologic cancer cell panel viability, ATPlite luminescence, 48 h; series mostly up to 57.5 µM. In short, it runs like this:
as §2

Assay [17] deals with PA-1. The description is as above. To be noted: Gynecologic cancer cell panel viability, ATPlite luminescence, 48 h; series mostly up to 57.5 µM. In outline:
as §2

Assay [18] has as its system Tov-21-G. Described as above. To be noted: Gynecologic cancer cell panel viability, ATPlite luminescence, 48 h; series mostly up to 57.5 µM. In short, it runs like this:
as §2

For assay [19], the system named is Tov112D. Described as above. To be noted: Gynecologic cancer cell panel viability, ATPlite luminescence, 48 h; series mostly up to 57.5 µM. In short, it runs like this: as §2
The subject of assay [20] is OV90. The assay is described as above. To be noted: Gynecologic cancer cell panel viability, ATPlite luminescence, 48 h; series mostly up to 57.5 µM. In short, it runs like this:
as §2

Phospholipid hydroperoxide glutathione peroxidase GPX4 (Homo sapiens), sequence (P36969 whole entry, looked up): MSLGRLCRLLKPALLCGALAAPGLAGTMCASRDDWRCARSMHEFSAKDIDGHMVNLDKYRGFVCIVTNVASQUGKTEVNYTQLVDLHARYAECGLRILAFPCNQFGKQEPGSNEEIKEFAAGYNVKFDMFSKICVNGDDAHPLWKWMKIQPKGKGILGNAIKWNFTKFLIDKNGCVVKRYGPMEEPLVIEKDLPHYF
Calcium and integrin-binding protein 1 (Homo sapiens), sequence (Q99828 whole entry, looked up): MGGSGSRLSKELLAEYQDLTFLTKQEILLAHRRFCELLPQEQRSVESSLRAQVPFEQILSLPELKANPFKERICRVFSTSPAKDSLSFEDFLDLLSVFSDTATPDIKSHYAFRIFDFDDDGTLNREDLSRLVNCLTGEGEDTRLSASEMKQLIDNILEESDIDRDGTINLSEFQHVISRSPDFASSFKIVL
Glutathione peroxidase 1 (Homo sapiens), sequence (P07203 whole entry, looked up): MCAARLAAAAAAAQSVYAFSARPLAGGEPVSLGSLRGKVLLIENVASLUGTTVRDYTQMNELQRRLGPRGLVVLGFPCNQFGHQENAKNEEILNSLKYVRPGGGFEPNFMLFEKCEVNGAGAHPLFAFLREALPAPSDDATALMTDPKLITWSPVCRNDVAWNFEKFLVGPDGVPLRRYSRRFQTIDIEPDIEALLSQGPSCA

In the case of `CCCN(CCC)CCc1ccc(OC)c(OCCc2ccccc2)c1`, the Potency entry in [1], in assay [2], in assay [3], in [4], in assay [6] and in assay [7] was “inactive” in each case. Also, the Potency entry in [8], in [11], in assay [12], in assay [13], in [14] and in [15] was “inactive” throughout. Moreover, the Potency entry in assay [16], in assay [17], in assay [18] and in assay [19] was “inactive” throughout. Moreover, the call in [5] was inactive. For the same compound, the max response was -13.9% in [9] and 1.81% in assay [10].

For `C[C@@H]1CCC2[C@@H](C)C(=O)OC3O[C@@]4(C)CCC1[C@]32OO4` (stereo partly specified), the Potency entry in assay [1], in assay [2], in assay [4], in assay [6], in assay [7] and in assay [8] was “inactive” throughout. The Potency result in [11], in [12], in assay [13], in assay [14], in assay [15] and in [16] was “inactive” each time. The Potency entry in [20], in [17], in [18] and in [19] was “inactive” each time. The outcome in [5] was inactive. In addition, the max response in assay [9] is -1.21%; in assay [10] it was -13.5%.

Turning to `Oc1ccc2c(c1)C13CCCC[C@H]1[C@@H](C2)N(CC1CCC1)CC3`, the Potency result in assay [1], in [2], in [3], in [4], in assay [6] and in [7] was “inactive” in each case. Moreover, the Potency entry in [8], in [11], in assay [12], in assay [13], in [15] and in assay [16] was “inactive” each time. Besides, the Potency result in assay [18] and in assay [19] was “inactive” each time. Moreover, the result in assay [5] and in [9] was inactive. For the same compound, the max response in assay [10] was -7.5%.

`C=C1C(=O)O[C@@H]2[C@H]3C(=C)[C@@H](O)C[C@H]3C(=C)C[C@@H](O)[C@@H]12`: the Potency entry in assay [2], in assay [3], in assay [4], in assay [7], in assay [8] and in assay [11] was “inactive” throughout. In addition, the Potency entry in assay [12], in assay [13], in [14], in assay [15], in assay [16] and in assay [20] was “inactive” throughout. Moreover, the Potency result in assay [17] and in [19] was “inactive” each time. Also, in [5], the compound was called inactive. Besides, the Potency in [6] is 5.32 µM (active). Further, the max response in assay [9] is -4.6%.

Consider `C=C[C@H]1CN2CCC1C[C@H]2[C@H](O)c1ccnc2ccccc12` (stereo partly specified), for which the Potency result in assay [1], in assay [2], in [4], in [6], in assay [7] and in [8] was “inactive” throughout. Moreover, the Potency entry in assay [11], in assay [12], in assay [13], in assay [14], in assay [15] and in assay [16] was “inactive” throughout. Moreover, the Potency entry in assay [20], in assay [17], in assay [18] and in assay [19] was “inactive” in each case. Moreover, the outcome in assay [5] was inactive. The max response in [9] is -26.7%; in assay [10], -5.71%.

With `CN1CCC2=C(C1)c1ccccc1Cc1ccccc12`, the Potency result in [1], in assay [2], in assay [3], in [4], in assay [6] and in assay [7] was “inactive” in each case. In addition, the Potency entry in [8], in assay [11], in assay [12], in [13], in assay [14] and in [15] was “inactive” throughout. The Potency result in assay [16], in [20], in assay [17], in assay [18] and in [19] was “inactive” throughout. Also, the outcome in [5] and in assay [9] was inactive. Also, the max response in assay [10] is 0.135%.
